# Only a selection was taken, and the strongest signals are over-represented in it overall.
# Tests used:
# Test in all cases: glycan array binding signal (z-score within array); higher = stronger binding
# Conditions in all cases: glycan notation: IUPAC condensed, linker removed
# [1] = target: Fuc(a1-2)Gal(b1-3)GlcNAc(b1-2)Man(a1-3)[Fuc(a1-2)Gal(b1-3)GlcNAc(b1-2)Man(a1-6)]Man(b1-4)GlcNAc(b1-4)[Fuc(a1-6)]GlcNAc
# In short: (§1)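 The binding signal is a Z-score computed within each array. Data were drawn from 3228 arrays in the Consortium for Functional Glycomics database, restricted to those with a known protein sequence. Scores were averaged over arrays of the same protein sequence at different concentrations or buffers, and over linkers, and negative values can be taken as non-binding.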
# [2] = target: Fuc(a1-2)Gal(b1-3)GlcNAc(b1-3)[Gal(b1-4)GlcNAc(b1-6)]Gal(b1-4)Glc
# In short: as §1
# [3] = target: Fuc(a1-2)Gal(b1-3)[Fuc(a1-4)]GlcNAc
# In short: as §1
# [4] = target: Fuc(a1-2)Gal(b1-3)[Fuc(a1-4)]GlcNAc(b1-2)Man(a1-3)[Fuc(a1-2)Gal(b1-3)[Fuc(a1-4)]GlcNAc(b1-2)Man(a1-3)]Man(b1-4)GlcNAc(b1-4)GlcNAc
# In short: as §1
# [5] = target: Fuc(a1-2)Gal(b1-4)GlcNAc(b1-6)GalNAc
# In short: as §1
# [6] = target: Fuc(a1-2)Gal3S(b1-4)GlcNAc
# In short: as §1
# [7] = target: Fuc(a1-2)[Gal(a1-3)]Gal(b1-3)GalNAc(b1-3)Gal(a1-4)Gal(b1-4)Glc
# In short: as §1
# [8] = target: Fuc(a1-2)[Gal(a1-3)]Gal(b1-3)GlcNAc
# In short: as §1
# [9] = target: Fuc(a1-2)[Gal(a1-3)]Gal(b1-3)GlcNAc(b1-6)GalNAc
# In short: as §1
# [10] = target: Fuc(a1-2)[Gal(a1-3)]Gal(b1-4)[Fuc(a1-3)]GlcNAc(b1-3)GalNAc
# In short: as §1
# [11] = target: Fuc(a1-3)[Gal(b1-4)]GlcNAc(b1-2)Man(a1-3)[Fuc(a1-3)[Gal(b1-4)]GlcNAc(b1-2)Man(a1-6)]Man(b1-4)GlcNAc(b1-4)GlcNAc
# In short: as §1
# [12] = target: Fuc(a1-3)[Gal(b1-4)]GlcNAc(b1-3)Gal(b1-4)[Fuc(a1-3)]GlcNAc
# In short: as §1
# [13] = target: Fuc(a1-3)[Gal(b1-4)]GlcNAc(b1-6)GalNAc
# In short: as §1
# [14] = target: Fuc(a1-3)[Gal(b1-4)]GlcNAc6S
# In short: as §1
# [15] = target: Gal(a1-3)Gal(b1-3)GlcNAc(b1-6)GalNAc
# In short: as §1
# [16] = target: Gal(a1-3)Gal(b1-4)GlcNAc(b1-2)Man(a1-3)[Gal(a1-3)Gal(b1-4)GlcNAc(b1-2)Man(a1-6)]Man(b1-4)GlcNAc(b1-4)GlcNAc
# In short: as §1
# [17] = target: Gal(b1-3)GlcNAc(b1-2)Man(a1-3)[Gal(b1-3)GlcNAc(b1-2)Man(a1-6)]Man(b1-4)GlcNAc(b1-4)GlcNAc
# In short: as §1
# [18] = target: Gal(b1-3)GlcNAc(b1-2)Man(a1-3)[Gal(b1-3)GlcNAc(b1-2)Man(a1-6)]Man(b1-4)GlcNAc(b1-4)[Fuc(a1-6)]GlcNAc
# In short: as §1
# [19] = target: Gal(b1-3)GlcNAc(b1-3)Gal(b1-4)GlcNAc
# In short: as §1
# [20] = target: Gal(b1-3)GlcNAc(b1-3)Gal(b1-4)GlcNAc(b1-2)Man(a1-3)[Gal(b1-3)GlcNAc(b1-3)Gal(b1-4)GlcNAc(b1-2)Man(a1-6)]Man(b1-4)GlcNAc(b1-4)GlcNAc
# In short: as §1
# [21] = target: Gal(b1-3)GlcNAc(b1-6)Gal(b1-4)GlcNAc
# In short: as §1
# [22] = target: Gal(b1-3)GlcNAc(b1-6)[Gal(b1-3)]GalNAc
# In short: as §1
# [23] = target: Gal(b1-3)[Fuc(a1-4)]GlcNAc(b1-6)GalNAc
# In short: as §1
# [24] = target: Gal(b1-4)GlcNAc(b1-3)Gal(b1-3)GalNAc
# In short: as §1
# [25] = target: Gal(b1-4)GlcNAc(b1-3)Gal(b1-4)GlcNAc(b1-2)Man(a1-3)[Gal(b1-4)GlcNAc(b1-3)Gal(b1-4)GlcNAc(b1-2)Man(a1-6)]Man(b1-4)GlcNAc(b1-4)GlcNAc
# In short: as §1
# [26] = target: Gal(b1-4)GlcNAc(b1-3)Gal(b1-4)GlcNAc(b1-2)Man(a1-3)[Gal(b1-4)GlcNAc(b1-3)Gal(b1-4)GlcNAc(b1-2)Man(a1-6)]Man(b1-4)GlcNAc(b1-4)[Fuc(a1-6)]GlcNAc
# In short: as §1
# [27] = target: Gal(b1-4)GlcNAc(b1-3)Gal(b1-4)GlcNAc(b1-3)Gal(b1-4)GlcNAc(b1-2)Man(a1-3)[Gal(b1-4)GlcNAc(b1-3)Gal(b1-4)GlcNAc(b1-3)Gal(b1-4)GlcNAc(b1-2)Man(a1-6)]Man(b1-4)GlcNAc(b1-4)[Fuc(a1-6)]GlcNAc
# In short: as §1
# [28] = target: Gal(b1-4)GlcNAc(b1-3)Gal(b1-4)GlcNAc(b1-3)Gal(b1-4)GlcNAc(b1-3)Gal(b1-4)GlcNAc(b1-3)Gal(b1-4)GlcNAc(b1-2)Man(a1-3)[Gal(b1-4)GlcNAc(b1-3)Gal(b1-4)GlcNAc(b1-3)Gal(b1-4)GlcNAc(b1-3)Gal(b1-4)GlcNAc(b1-3)Gal(b1-4)GlcNAc(b1-2)Man(a1-6)]Man(b1-4)GlcNAc(b1-4)GlcNAc
# In short: as §1
# [29] = target: Gal(b1-4)GlcNAc(b1-3)Gal(b1-4)GlcNAc(b1-6)[Gal(b1-3)]GalNAc
# In short: as §1
# [30] = target: Gal6S(b1-4)Glc
# In short: as §1
# [31] = target: Gal6S(b1-4)GlcNAc6S
# In short: as §1
# [32] = target: GalNAc(a1-3)GalNAc
# In short: as §1
# [33] = target: GalNAc(b1-4)GlcNAc(b1-3)GalNAc(b1-4)GlcNAc
# In short: as §1
# [34] = target: GalNAc3S(b1-4)GlcNAc
# In short: as §1
# [35] = target: GlcNAc(a1-4)Gal(b1-4)GlcNAc(b1-3)Gal(b1-4)GlcNAc
# In short: as §1
# [36] = target: GlcNAc(a1-4)Gal(b1-4)GlcNAc(b1-3)Gal(b1-4)[Fuc(a1-3)]GlcNAc(b1-3)Gal(b1-4)[Fuc(a1-3)]GlcNAc
# In short: as §1
# [37] = target: GlcNAc(b1-2)[GlcNAc(b1-4)]Man(a1-3)[GlcNAc(b1-4)][GlcNAc(b1-2)[GlcNAc(b1-6)]Man(a1-6)]Man(b1-4)GlcNAc(b1-4)[Fuc(a1-6)]GlcNAc
# In short: as §1
# [38] = target: GlcNAc(b1-3)Gal(b1-4)GlcNAc(b1-3)Gal(b1-4)GlcNAc(b1-3)Gal(b1-4)GlcNAc(b1-3)Gal(b1-4)GlcNAc(b1-2)Man(a1-3)[GlcNAc(b1-3)Gal(b1-4)GlcNAc(b1-3)Gal(b1-4)GlcNAc(b1-3)Gal(b1-4)GlcNAc(b1-3)Gal(b1-4)GlcNAc(b1-2)Man(a1-6)]Man(b1-4)GlcNAc(b1-4)[Fuc(a1-6)]GlcNAc
# In short: as §1
# [39] = target: GlcNAc(b1-3)Man
# In short: as §1
# [40] = target: Kdn(a2-3)Gal(b1-3)GlcNAc
# In short: as §1
# [41] = target: Kdn(a2-3)Gal(b1-4)[Fuc(a1-3)]GlcNAc
# In short: as §1
# [42] = target: Kdn(a2-6)Gal(b1-4)GlcNAc
# In short: as §1
# [43] = target: Neu5Ac(a2-3)Gal(b1-3)GalNAc(b1-3)Gal(a1-4)Gal(b1-4)Glc
# In short: as §1
# [44] = target: Neu5Ac(a2-3)Gal(b1-3)GalNAc(b1-4)[Neu5Ac(a2-3)]Gal(b1-4)Glc
# In short: as §1
# [45] = target: Neu5Ac(a2-3)Gal(b1-3)[Fuc(a1-4)]GlcNAc(b1-3)Gal(b1-3)[Fuc(a1-4)]GlcNAc
# In short: as §1
# [46] = target: Neu5Ac(a2-3)Gal(b1-3)[Fuc(a1-4)]GlcNAc(b1-3)Gal(b1-4)[Fuc(a1-3)]GlcNAc
# In short: as §1
# [47] = target: Neu5Ac(a2-3)Gal(b1-4)GlcNAc(b1-3)Gal(b1-4)[Fuc(a1-3)]GlcNAc
# In short: as §1
# [48] = target: Neu5Ac(a2-3)[Neu5Ac(a2-6)]GalNAc
# In short: as §1
# [49] = target: Neu5Ac(a2-6)Gal(b1-4)GlcNAc(b1-2)Man(a1-3)[Neu5Ac(a2-6)Gal(b1-4)GlcNAc(b1-2)Man(a1-6)]Man(b1-4)GlcNAc(b1-4)[Fuc(a1-6)]GlcNAc
# In short: as §1
# [50] = target: Neu5Ac(a2-6)Gal(b1-4)GlcNAc(b1-2)Man(a1-6)[GlcNAc(b1-2)Man(a1-3)]Man(b1-4)GlcNAc(b1-4)GlcNAc
# In short: as §1
# [51] = target: Neu5Ac(a2-8)Neu5Ac(a2-3)Gal(b1-3)GalNAc(b1-4)[Neu5Ac(a2-8)Neu5Ac(a2-3)]Gal(b1-4)Glc
# In short: as §1
# [52] = target: Neu5Ac(a2-8)Neu5Gc(a2-3)Gal(b1-4)GlcNAc
# In short: as §1
binder,measurement,setting,value
PX9937B-bvu-524-33-524 (Bacteroides vulgatus) (protein) GTAYWKNPDQFTAFNTGLHALLREKSYNFFLLGEPRADIYGDNPIGGEASQGMERLPFNTINKENVGISNYGDMYKIINQINQMIAKTTETTILTEATQNYYLGEAYGMRAYLYFHLLRSWGDVVLYLDYTEGQNLDLSNITKGVSPATEVMEQIKKDIQASENAFGSDYSFKLGRHFWSAAATQMLKGEAYLWSGRQMNGGNSDYTIAKNAFENVKKADVGLVTSSFKDIFSFENKKNKEMIFTIHNGKDEYEMWGGYYRMRLIPAQDKMVKIYCDENGNSFVGTPDAQLNGLTQLQVRREFYFKGFRNNDTRWTTSLKAVYKKDAQGVVSYFGPITYKFQGTMLEGGSTRSFLDDFPIYRYADCLLQLAMAKVLLGEDPTEEINAVRERAYGSKYFNEHKAEIAYPNDNDPEFYTDNKWMKPDNAGALEAILKERLREFMFEGKRWYDIRLLGWDYVHQYSSAEQSRLLWPIDAGTLTNNSALKQTPGYE,glycan array binding signal (z-score),[1],-0.232
same,glycan array binding signal (z-score),[2],-0.284
same,glycan array binding signal (z-score),[3],-0.457
same,glycan array binding signal (z-score),[4],-0.154
same,glycan array binding signal (z-score),[5],-0.136
same,glycan array binding signal (z-score),[6],-0.476
same,glycan array binding signal (z-score),[7],0.046
same,glycan array binding signal (z-score),[8],-0.275
same,glycan array binding signal (z-score),[9],-0.124
same,glycan array binding signal (z-score),[10],-0.416
same,glycan array binding signal (z-score),[11],1.23
same,glycan array binding signal (z-score),[12],-0.277
same,glycan array binding signal (z-score),[13],2.69
same,glycan array binding signal (z-score),[14],0.219
same,glycan array binding signal (z-score),[15],6.13
same,glycan array binding signal (z-score),[16],2.91
same,glycan array binding signal (z-score),[17],-0.057
same,glycan array binding signal (z-score),[18],0.088
same,glycan array binding signal (z-score),[19],-0.228
same,glycan array binding signal (z-score),[20],12.8
same,glycan array binding signal (z-score),[21],-0.085
same,glycan array binding signal (z-score),[22],7.68
same,glycan array binding signal (z-score),[23],-0.019
same,glycan array binding signal (z-score),[24],-0.08
same,glycan array binding signal (z-score),[25],2.05
same,glycan array binding signal (z-score),[26],1.48
same,glycan array binding signal (z-score),[27],2.54
same,glycan array binding signal (z-score),[28],8.61
same,glycan array binding signal (z-score),[29],3.08
same,glycan array binding signal (z-score),[30],-0.101
same,glycan array binding signal (z-score),[31],-0.297
same,glycan array binding signal (z-score),[32],-0.035
same,glycan array binding signal (z-score),[33],-0.144
same,glycan array binding signal (z-score),[34],-0.324
same,glycan array binding signal (z-score),[35],-0.254
same,glycan array binding signal (z-score),[36],0.453
same,glycan array binding signal (z-score),[37],-0.459
same,glycan array binding signal (z-score),[38],5.78
same,glycan array binding signal (z-score),[39],0.006
same,glycan array binding signal (z-score),[40],-0.588
same,glycan array binding signal (z-score),[41],-0.28
same,glycan array binding signal (z-score),[42],-0.409
same,glycan array binding signal (z-score),[43],-0.124
same,glycan array binding signal (z-score),[44],0.323
same,glycan array binding signal (z-score),[45],-0.529
same,glycan array binding signal (z-score),[46],-0.189
same,glycan array binding signal (z-score),[47],0.162
same,glycan array binding signal (z-score),[48],-0.279
same,glycan array binding signal (z-score),[49],0.782
same,glycan array binding signal (z-score),[50],0.042
same,glycan array binding signal (z-score),[51],-0.231
same,glycan array binding signal (z-score),[52],5.74

# — the supplement of paper PMC8728848
